Assay results reported in PubChem BioAssay (NCI).
Where “and” joins values, the source holds several entries; their conditions need not be identical. Equal values may be shown once. About 79,000 compounds went through this panel and 15% of them were active in at least one assay; those are over-represented in the sample as a whole. Rule as the data show it: active = growth inhibition above about 70%; inactive = the rest.

Tests used:
[1] = NCI Yeast Anticancer Drug Screen. Data for the rad52 strain (AID 147);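 also: 0% = growth of vehicle-treated control cultures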; conditions: S. cerevisiae rad52 mutant growth inhibition, active compounds read high
Outline: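 Here a repair-compromised yeast strain receives each compound; its growth is then quantified and normalised to vehicle-only controls.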

[2] = NCI Yeast Anticancer Drug Screen. Data for the wt1 strain (AID 149);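 also: 0% = growth of vehicle-treated wt1 cultures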; conditions: S. cerevisiae wt1 strain (SPY 50644) growth inhibition, active compounds read high
Outline: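 Compounds are added to wt1 yeast cultures. Growth is then measured. Inhibition is expressed relative to vehicle-treated controls.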

[3] = NCI Yeast Anticancer Drug Screen. Data for the rad50EPP+ strain (AID 151);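 also: 0% = growth of vehicle-treated control cultures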; conditions: S. cerevisiae rad50 mutant strain, active compounds read high
Outline: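 Read-out is yeast growth inhibition relative to vehicle; cells used were the rad50EPP+ strain.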

[4] = NCI Yeast Anticancer Drug Screen. Data for the mgt1 strain (AID 153); conditions: S. cerevisiae mgt1 mutant growth inhibition, active compounds read high
Outline: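 Measured: inhibition of mgt1 yeast growth by compound, normalized to vehicle-treated cultures.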

[5] = NCI Yeast Anticancer Drug Screen. Data for the rad50 strain (AID 155);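 also: 0% = growth of vehicle-only cultures of the same strain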; conditions: S. cerevisiae rad50 strain growth inhibition, active compounds read high
Outline: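 Inhibition values express reduced yeast growth in compound-treated cultures relative to vehicle-treated controls.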

[6] = NCI Yeast Anticancer Drug Screen. Data for the mec2-1 strain (AID 157); conditions: S. cerevisiae mec2-1 strain, active compounds read high
Outline: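 Using mec2-1 yeast: add compound, measure growth, express inhibition versus vehicle-treated cultures.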

[7] = NCI Yeast Anticancer Drug Screen. Data for the rad14 strain (AID 159);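 also: 0% = growth of vehicle-treated control cultures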; conditions: S. cerevisiae rad14 strain growth inhibition, active compounds read high
Outline: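 A mutant yeast strain defective in DNA damage repair is treated with compound; inhibition of its growth is scored against untreated, vehicle-exposed cultures.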

[8] = at 5.0 µM (retest, dose inferred, filed as 0.5)
[9] = at 50.0 µM (retest, dose inferred, filed as 5.0)

Measured: growth inhibition

c1ccc2[nH]c(-c3cscn3)nc2c1
inactive: [1]; at 1.2 µM -3% | [1]; at 3.7 µM -3% | [1]; at 11.0 µM -3% | [1]; at 33.0 µM 2% | [1]; at 100.0 µM -1% | [2]; at 1.2 µM -1% | [2]; at 3.7 µM -3% | [2]; at 11.0 µM -2% | [2]; at 33.0 µM -5% | [2]; at 100.0 µM -4% | [3]; at 1.2 µM 0% | [3]; at 3.7 µM 0% | [3]; at 11.0 µM 3% | [3]; at 33.0 µM 16% | [3]; at 100.0 µM 29% | [4]; at 1.2 µM -2% | [4]; at 3.7 µM -2% | [4]; at 11.0 µM -5% | [4]; at 33.0 µM -5% | [4]; at 100.0 µM -7% | [5]; at 1.2 µM -2% | [5]; at 3.7 µM 3% | [5]; [8] -19% | [5]; at 11.0 µM -1% | [5]; at 33.0 µM 4% | [5]; [9] -2% | [5]; at 50.0 µM -4.2% and 39.9% | [5]; at 100.0 µM 11% | [6]; at 1.2 µM -2% | [6]; at 3.7 µM -8% | [6]; [8] -12% | [6]; at 11.0 µM -3% | [6]; at 33.0 µM -6% | [6]; [9] 4% | [6]; at 50.0 µM 7.6% and 38.2% | [6]; at 100.0 µM -8% | [7]; at 1.2 µM -4% | [7]; at 3.7 µM -5% | [7]; at 11.0 µM -3% | [7]; at 33.0 µM -5% | [7]; at 100.0 µM -2%
